Source: PubChem
Rows were chosen to be rich in hits. Some 7.4% of all compounds tested hit in one or more screens of this group.
NPC1 promoter act – activates the NPC1 promoter | Huh7 NPC1 promoter luciferase reporter, 24 h | Potency, µM (top dose mostly 9.22 µM), for the others: top-dose activation, usual class: activators | actives 2.4% (n = 320,000) | AID 485313; note: % of control where 0% means no effect; nearly all actives have a fitted effect of over 60% in size
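Readout is luciferase luminescence, reflecting NPC1 promoter activation in stably transfected Huh7 cells after 24 h compound exposure at 37 °C in reduced-serum medium with 10% FBS.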
FLuc modulator – firefly luciferase modulation, counter-screen for miR-21 project; actives 6.9% (n = 360,000); AID 588342; P08659; Potency, µM (top dose mostly 57.5 µM), for inactives: top-dose activity change, negative = inhibition, usual class: inhibitors; purified FLuc, Km substrates, luminescence inhibition;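 note: plate controls were vehicle for no effect and reference inhibitor for full effect; nearly all actives have a fitted effect of over 55% in size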
Target sequence (P08659 whole entry, looked up): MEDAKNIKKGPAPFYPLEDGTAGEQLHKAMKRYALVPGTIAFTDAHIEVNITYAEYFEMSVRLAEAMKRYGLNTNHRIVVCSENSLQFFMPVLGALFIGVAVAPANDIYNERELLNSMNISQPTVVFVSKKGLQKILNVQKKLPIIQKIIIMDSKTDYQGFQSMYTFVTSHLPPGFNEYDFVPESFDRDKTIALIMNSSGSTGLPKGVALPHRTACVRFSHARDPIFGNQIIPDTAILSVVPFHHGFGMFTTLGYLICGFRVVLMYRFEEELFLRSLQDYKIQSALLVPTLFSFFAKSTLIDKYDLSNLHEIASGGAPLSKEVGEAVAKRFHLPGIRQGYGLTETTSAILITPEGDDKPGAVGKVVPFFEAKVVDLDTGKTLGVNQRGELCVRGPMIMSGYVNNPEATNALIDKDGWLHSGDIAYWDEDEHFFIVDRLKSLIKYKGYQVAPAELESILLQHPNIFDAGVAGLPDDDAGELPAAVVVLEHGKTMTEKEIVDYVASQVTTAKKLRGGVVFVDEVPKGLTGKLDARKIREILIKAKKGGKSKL
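Purified P. pyralis luciferase (10nM final) with 10uM D-luciferin and 10uM ATP (Km levels) in 50mM Tris acetate pH 7.5, 10mM Mg acetate, 0.01% Tween-20, 0.05% BSA; qHTS 6-point titration, ~60 µM downward; luminescence read.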
Rab9 prom act – Rab9 promoter activation. Potency, µM (titrated, usually from 9.22 µM), for the others: at the highest dose activation, negative = inhibition, actives largely listed as activators. Huh7 Rab9 promoter-luciferase reporter, luminescence, 24 h. actives 2.8% (n = 320,000); note: % of control where 0% means no effect; nearly all actives have a fitted effect of over 60% in size
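Using Huh7 cells stably transfected with Rab9 promoter–luciferase, compounds were incubated 24 h at 37 °C, 5% CO2; luciferase luminescence was read 10 min after reagent addition.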
Luc counter – blocks Kinase-Glo luciferase, a counter-screen artifact; actives 0.28% (n = 200,000); Q27757; Potency, µM (doses to about 38.3 µM), for the others: top-dose activity change, negative = inhibition, usual class: inhibitors; Kinase-Glo luciferase, ATP luminescence, 8 min; note: % is set by controls: 0 for no effect and ±100 for the full control effect; nearly all actives have a fitted effect of over 60% in size
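Inhibition of Kinase-Glo luciferase light generation was assessed at 10 uM ATP in pH 7.2 imidazole buffer, with luminescence measured after eight minutes at ambient temperature.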
ELG1 genotoxic – induces genotoxicity in HEK293T cells with luciferase-tagged ELG1; actives 1.3% (n = 330,000); AID 504466; Potency, µM (highest dose often 46 µM), for the others: at the top dose activity change, positive = activation, usual class: activators; HEK293T ELG1-luciferase reporter, luminescence, 16 h; note: % of control where 0% means no effect; nearly all actives have a fitted effect of over 60% in size
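DMSO vehicle served as control against compound-treated ELG1-luciferase HEK293T cells; exposure lasted 16 hr at 37 °C and 5% CO2, followed by ONE-Glo luminescence detection after 30 min.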
SMN2 splice enh – increases expression of the SMN2 splice variant; HEK293 SMN2-luciferase splicing reporter, luminescence, 30-36 h; Potency, µM (highest dose often 46.1 µM), without a hit: at the top dose activity change, positive = activation, most hits filed as activators; actives 2.8% (n = 210,000); note: % of control where 0% means no effect; nearly all actives have a fitted effect of over 55% in size
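HEK293 cells carry an SMN2 minigene-luciferase reporter in which exon 7 inclusion puts luciferase in frame. Cells were seeded at 2000 cells/well, attached for 10-12 hours, then exposed to compounds for 30-36 hours at 37C before ONE-Glo luminescence.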
* = called active by the depositor; ? = inconclusive; nt = no result given; [ ] = remark or other dose. Calls come from the whole dose curve; as a rule, active = well fitted curve in the direction sought with a large enough effect; inconclusive = small, poorly fitted or top-dose-only effect, or another doubt; inactive = no such curve, though single readings can be large; an effect the other way counts as inactive or inconclusive. Potency is the fitted concentration of half-maximal effect.

SMILES	NPC1 promoter act	FLuc modulator	Rab9 prom act	Luc counter	ELG1 genotoxic	SMN2 splice enh
O=C(NCC1CCCO1)c1ccc(COc2ccc(Cl)cc2)cc1 (stereo not drawn)	-1%	-11%	-3%	-1%	-5%	-46%
O=C(CSc1ccc(-c2ccccc2)nn1)c1ccccc1	?	17µM*	?	5%	?	?
COc1ccc(Nc2ncnc3c2nc2n3CCCC2)cc1Cl	nt	19µM*	nt	nt	nt	nt
Cc1cc(C)n(CCNC(=O)CC2C(=O)NCCN2Cc2ccccc2C(F)(F)F)n1 (stereo not drawn)	-2%	-2%	-3%	nt	-1%	nt
O=C(COC(=O)C1(c2ccccc2F)CCCC1)N1CCNC1=O	1%	7%	-3%	nt	0%	nt
O=C(CSc1nccn1-c1ncc(C(F)(F)F)cc1Cl)c1ccc(Br)cc1	3.5µM*	-18%	1.6µM*	-3%	?	-34%
O=C(CSc1nnc(C2CC2)n1C1CC1)c1cc(F)ccc1F	-1%	1%	-2%	nt	-1%	nt
O=C(COc1ccc2c(c1)CCC2)N1CCc2ccccc21	2.8µM*	5.4µM*	1.1µM*	-3%	12µM*	?
CCOC(=O)c1csc(-c2ccc3c(c2)CCO3)n1	3.5µM*	4.8µM*	2.2µM*	nt	?	nt
CCCC(=O)Nc1ccc(C2C(=O)c3ccccc3C2=O)cc1	1.6µM*	1.1µM*	3.5µM*	nt	20%	nt
Cc1ccc(NC(=O)c2ccc(OC(=S)N3CCOCC3)cc2)cc1	?	-12%	2µM*	-1%	?	2%
O=C(Nc1ccccc1Cc1ccccc1)c1ccncc1	-5%	?	0%	nt	0%	nt
N.N.O=C(O)C1(C(=O)O)CCC1.[Pt+2]	4%[46.1 µM]	nt	0%[46.1 µM]	nt	nt	nt
Cn1ncc2cc(NC(=S)NC(=O)c3ccccc3)ccc21	2µM*	12µM*	2µM*	-7%	9%	20%
O=C(Nc1ccc2c(c1)OCCO2)C1CCC1	12%	1%[2.3 µM]	1%	-2%	10%	14%
Cc1ccc(S(=O)(=O)N2CCC(C(=O)OC(C)C(=O)N(C)c3ccccc3)CC2)cc1C (stereo not drawn)	-1%	3%	-2%	nt	-3%	nt
COc1cc2c(cc1OC)-c1cc(Nc3ccc4c(c3)OCCO4)nc(=O)n1CC2	-1%	15µM*	-10%	-14%	?	0%
COC(=O)c1csc(C(=O)c2c[nH]c3ccccc23)n1	nt	nt	nt	0%[39.9 µM]	nt	nt
CCCCC(Sc1nc(N)c(NC(=O)c2ccc(OC)cc2)c(=O)[nH]1)C(=O)O (stereo not drawn)	-1%	-18%	3%	0%	3%	14%
COc1ccc(/C=C/C(=O)NC(=S)Nc2ccc(S(N)(=O)=O)cc2)cc1	-1%	2%	-1%	nt	0%	nt
Nc1ccc(S(=O)(=O)NCc2nccs2)cc1	nt	nt	nt	-2%[7.66 µM]	nt	-13%[9.22 µM]
CC(=O)Nc1ccc(Cc2ccc3[nH]c(=O)cc(C)c3c2)cc1	-3%	3%	-1%	1%[7.66 µM]	21µM*	8%[9.22 µM]
COc1ccc(C(=O)Nc2cccc(-c3ccc(N4CCOCC4)nn3)c2)cc1	?	2.4µM*	4µM*	nt	2%	nt
CC(=O)N1/C(=C/c2ccc(N(C)C)cc2)C(=O)c2ccccc21	1%	17µM*	0%	-17%	-29%	-38%
O=C(Nc1nc2c(F)cccc2s1)c1ccco1	1.1µM*	4.8µM*	1.1µM*	nt	7.3µM*	nt
CCOc1cccc2cc(C(=O)NCc3ccc(C)cc3)c(=N)oc12	-5%	15µM*	-3%	nt	3%	nt
Cc1ccc(OCCCSc2n[nH]c(N)n2)cc1	-2%	?	5%	5%	12%	nt
COc1ccc2c(c1)-c1nc(NC(=O)c3cccc(Br)c3)sc1CC2	nt	-13%	nt	nt	nt	-26%
CN(C)c1ccc(/C=N/NC(=O)c2cc(=O)[nH]c3ccccc23)cc1	-3%	-13%	-1%	nt	5%	nt
CCCCN1C(=O)c2ccc(C(=O)NC3(C)CCS(=O)(=O)C3)cc2C1=O (stereo not drawn)	0%	2%	-2%	nt	0%	nt
